From PubChem
NPSR antagonist – blocks cAMP signaling of the human neuropeptide S receptor; actives 1% (n = 220,000); Potency, µM (top dose mostly 38.3 µM), actives largely listed as inhibitors; Q6W5P4; CHO-NPSR cells, cAMP TR-FRET, antagonist mode; also: nearly all actives have a fitted effect of over 50% in size
GoLoco inh red – inhibitors of human Gai1-RGS12 GoLoco interaction (red fluorophore) | P63096 | Gai1:RGS12 GoLoco peptide FP, rhodamine, 10 min | Potency, µM (highest dose often 61.6 µM), actives largely listed as inhibitors | actives 0.44% (n = 230,000) | AID 880; active = well fitted inhibition curve with a large enough effect, not every such curve was filed as active; inactive = no such curve, though single readings can be large or run the other way; also: nearly all actives have a fitted effect of over 30% in size
Sfp PPTase inh – inhibitors of Bacillus subtilis Sfp phosphopantetheinyl transferase; Potency, µM, hits mostly inhibitors; AID 1490; Biochemical Sfp PPTase activity, qHTS; actives 3.5% (n = 310,000); Q9F4F7;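 also: the enzyme is Sfp with the accession as filed and its product quenches rhodamine fluorescence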
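Compounds were incubated with enzyme (final 15 nM) for 15 min at room temperature before substrate addition started the reaction. Fluorescence at 525 nm excitation, 598 nm emission was recorded immediately and after 30 minutes.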
FBPA coupling cs – counter-screen for Giardia aldolase inhibitors: coupling enzyme system; activity change, negative = inhibition, % at 58.2 µM, hits read low; actives 0.67% (n = 290,000); coupling enzyme system counterscreen, AmpLite Red fluorescence; in the data active = activity change below about -30%
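Counterscreen lacking aldolase: glyceraldehyde-3-phosphate coupling-enzyme reagent preincubated 10 min at RT with compound (at 57.5 uM final), then substrate/coupling system with AmpLite Red added; fluorescence read at 525/598 nm after 20 min RT.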
ALDH1A1 block – blocks purified human ALDH1A1 activity; actives 7.3% (n = 220,000); Potency, µM (series often up to 75.3 µM), usual class: inhibitors; AID 1030; Purified ALDH1A1, NADH fluorescence, propionaldehyde substrate; active = well fitted inhibition curve with a large enough effect, not every such curve was filed as active; inconclusive = small, poorly fitted or top-dose-only effect, or another doubt; inactive = no such curve, though single readings can be large or run the other way
Target sequence (P00352 whole entry, looked up): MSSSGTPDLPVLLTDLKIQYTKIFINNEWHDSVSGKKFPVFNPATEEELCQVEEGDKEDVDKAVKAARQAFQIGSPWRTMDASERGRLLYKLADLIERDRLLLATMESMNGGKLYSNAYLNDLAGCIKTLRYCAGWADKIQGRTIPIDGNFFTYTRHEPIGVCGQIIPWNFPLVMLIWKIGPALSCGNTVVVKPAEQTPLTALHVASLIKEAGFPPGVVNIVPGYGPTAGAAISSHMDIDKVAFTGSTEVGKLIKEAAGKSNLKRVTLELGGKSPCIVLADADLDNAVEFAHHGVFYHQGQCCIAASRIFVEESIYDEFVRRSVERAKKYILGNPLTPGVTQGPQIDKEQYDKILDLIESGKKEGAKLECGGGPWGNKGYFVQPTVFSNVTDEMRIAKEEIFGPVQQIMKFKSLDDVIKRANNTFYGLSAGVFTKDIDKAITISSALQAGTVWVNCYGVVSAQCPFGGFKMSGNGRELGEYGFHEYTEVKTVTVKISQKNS
JMJD2E inh – inhibitors of human JMJD2E histone demethylase | B2RXH2 | JMJD2E catalytic domain, FDH-coupled NADH fluorescence (FDH is formaldehyde dehydrogenase) | Potency, µM (titrated, usually from 57.1 µM), most hits filed as inhibitors | actives 1.6% (n = 230,000); active = well fitted inhibition curve with a large enough effect, not every such curve was filed as active; inconclusive = small, poorly fitted or top-dose-only effect, or another doubt; inactive = no such curve, though single readings can be large or run the other way; also: nearly all actives have a fitted effect of over 50% in size
Of the large screens only hits and unclear results are named; the others gave an inactive call. Most compounds without a hit are left out; they make up all but 8.5% or so of the library. Unless noted, calls follow the shape of the dose curve; as a rule, active = well fitted curve in the direction sought with a large enough effect; inconclusive = small, poorly fitted or top-dose-only effect, or another doubt; inactive = no such curve, though single readings can be large; an effect the other way counts as inactive or inconclusive.

COC(=O)CN1C(=O)C2(C(C#N)=C(N)Oc3ccccc32)C2=C1CC(C)(C)CC2=O (stereo not drawn)	ALDH1A1 block 6.3µM
O=C1NN(c2ccccc2)C(=O)/C1=C/c1ccc(-c2ccc(Cl)c(C(=O)O)c2)o1	ALDH1A1 block 13µM, JMJD2E inh inconclusive
COc1ccc(N2C(=O)C3CCCN3C2c2ccc(C)cc2)cc1 (stereo not drawn)	ALDH1A1 block 20µM
COc1ccc(C(=O)Nc2cccnc2Cl)cc1OC	none (no result: NPSR antagonist, GoLoco inh red, ALDH1A1 block, JMJD2E inh)
COc1ccc2nc(N)sc2c1	none
COCCN(C(=S)Nc1ccccc1OC)C(C)c1cccs1 (stereo not drawn)	none
COc1ccc2sc(C)[n+](C)c2c1	Sfp PPTase inh 44.7µM, ALDH1A1 block inconclusive, JMJD2E inh 20µM
CC(=O)Nc1ccc(NC(=S)Nc2ccc(F)cc2)cc1	none
CC(=O)OCC(=O)N1CCN(c2ccc([N+](=O)[O-])cc2)CC1	ALDH1A1 block inconclusive
O=[N+]([O-])c1cccnc1-n1cnc2ccccc21	Sfp PPTase inh 10µM, ALDH1A1 block inconclusive
O=C(CCNc1ccc(Cl)cc1)c1cccs1	ALDH1A1 block 3.16µM
O=C(c1ccc2c(=O)n(-c3ccccc3)c(=O)[nH]c2c1)N1CCN(c2ccc(F)cc2)CC1	none
O=S(=O)(c1ccc(Br)s1)N1CCC2(CC1)OCCO2	none (no result: NPSR antagonist, GoLoco inh red, FBPA coupling cs, ALDH1A1 block, JMJD2E inh)
Cc1ccc(CNC(=O)CCS(=O)(=O)c2ccc(Br)s2)o1	Sfp PPTase inh 40µM, ALDH1A1 block 22µM
COc1ccc2c(c1)Cc1sc(NC(=O)c3cccnc3)nc1-2	ALDH1A1 block 3.5µM
Cc1ccc2[nH]c(C)cc(=S)c2c1	Sfp PPTase inh inconclusive, ALDH1A1 block 17.8µM, JMJD2E inh inconclusive
Cc1nc2ncccn2c1-c1csc(NCc2ccco2)n1	Sfp PPTase inh 8.9µM, ALDH1A1 block inconclusive
Oc1ccc(Nc2nc(-c3ccc(O)cc3)cs2)cc1	NPSR antagonist inconclusive, ALDH1A1 block 22µM
Cc1ccccc1OCC(=O)NCC(=O)N/N=C/c1cccc([N+](=O)[O-])c1	none
Cc1ccc(CN(C)C(=O)c2ccc3c(c2)NC(=O)CS3)o1	Sfp PPTase inh 31.6µM (no result: ALDH1A1 block)
CCOCC(=O)Nc1ccc(S(=O)(=O)N2CCOCC2)cc1	ALDH1A1 block 10µM
CCN(CC(=O)NCc1ccc(Cl)cc1)C(=O)CN1C(=O)NC(C)(c2ccccc2)C1=O (stereo not drawn)	none (no result: NPSR antagonist, GoLoco inh red, FBPA coupling cs, ALDH1A1 block, JMJD2E inh)
CC(=O)c1ccc(-n2nnnc2SCC(=O)N2CCc3ccccc3C2)cc1	ALDH1A1 block inconclusive
Cc1c(NC(=O)C(C)OC(=O)c2c3c(nc4ccccc24)CCC3)c(=O)n(-c2ccccc2)n1C (stereo not drawn)	none
COc1ccc(N/N=C(/N=Nc2nc(C)cc(=O)[nH]2)c2ccccc2)cc1	JMJD2E inh 14µM
O=C(O)C1CSC(c2ccco2)N1 (stereo not drawn)	Sfp PPTase inh inconclusive, ALDH1A1 block inconclusive, JMJD2E inh inconclusive
COc1ccc(/C=C2\SC(=S)N(CCC(=O)NC3CCCC3)C2=O)cc1OC	Sfp PPTase inh inconclusive (no result: NPSR antagonist, GoLoco inh red, ALDH1A1 block, JMJD2E inh)
Cc1ccc(S(=O)(=O)NCCNC(=O)CN2CCOCC2)cc1	none (no result: NPSR antagonist, GoLoco inh red, ALDH1A1 block, JMJD2E inh)
Cc1onc(-c2ccccc2Cl)c1C(=O)N1CCCCCC1	none (no result: NPSR antagonist, GoLoco inh red, ALDH1A1 block, JMJD2E inh)
CC(C)(C)C1CCC2(CC1)C(C#N)=C(SCC(=O)NC1CCCCC1)NC(=O)C2C#N (stereo not drawn)	ALDH1A1 block inconclusive
O=C(Oc1cc(-c2ccccc2)no1)c1ccc(F)cc1	none
COc1ccc2c(c1)[N+](=O)C(/C(C)=N/NC(N)=S)=C(C)[N+]2=O	ALDH1A1 block 3.2µM (no result: NPSR antagonist, Sfp PPTase inh, FBPA coupling cs, JMJD2E inh)
O=C(OCC(=O)C12CC3CC(CC(C3)C1)C2)c1cccnc1Cl	ALDH1A1 block inconclusive
CCOC(=O)C1=C(O)C(=O)N(CCCn2ccnc2)C1c1ccc(OC)cc1 (stereo not drawn)	none
CCCCC(=O)NC(=S)NNC(=O)CC#N	Sfp PPTase inh 10µM, ALDH1A1 block 22µM
COc1ccc(C2(C(=O)c3ccccc3)C(=O)c3ccccc3C2=O)cc1	Sfp PPTase inh 45µM (no result: ALDH1A1 block)
O=C1CCCC/C1=C/Nc1cccc(C(F)(F)F)c1	ALDH1A1 block inconclusive
CN(CCC#N)C(=O)COC(=O)c1ccc2c(c1)C(=O)N(C1CCCCC1)C2=O	none (no result: NPSR antagonist, GoLoco inh red, FBPA coupling cs, ALDH1A1 block, JMJD2E inh)
O=C(NNS(=O)(=O)c1ccc(Cl)cc1)c1cnn(-c2ccccc2)c1-n1cccc1	ALDH1A1 block 2µM
Cc1ccc(CSc2cc(C)[nH]c(=O)n2)cc1	none (no result: NPSR antagonist, GoLoco inh red, FBPA coupling cs, ALDH1A1 block, JMJD2E inh)
O=C1NC(c2ccccc2Br)=N/C1=C\c1ccco1	Sfp PPTase inh inconclusive (no result: ALDH1A1 block)
Cc1cc(C(C)(C)C)cc(C)c1CCNC(=O)c1ccc[n+]([O-])c1	none (no result: NPSR antagonist, GoLoco inh red, ALDH1A1 block, JMJD2E inh)
COc1ccc(N2CCN(C(CNC(=O)C(=O)NCC(OC)OC)c3ccco3)CC2)cc1 (stereo not drawn)	none (no result: NPSR antagonist, GoLoco inh red, ALDH1A1 block, JMJD2E inh)
Nc1cc2nc3ccccc3oc-2cc1=O	Sfp PPTase inh 22µM, ALDH1A1 block inconclusive, JMJD2E inh 13µM
Cc1cc(C)nc(SCc2ccc(C(=O)N/N=C3\CC(C)CC(C)(C)C3)cc2)n1 (stereo not drawn)	ALDH1A1 block 7.9µM (no result: GoLoco inh red)
O=C(NCCCNC(=O)c1cnccn1)c1cccc(F)c1	none (no result: NPSR antagonist, GoLoco inh red, ALDH1A1 block, JMJD2E inh)
CN(C)S(=O)(=O)c1ccc(/C(O)=C2/C(=O)C(=O)N(CCN3CCCCC3)C2c2cccnc2)cc1 (stereo not drawn)	ALDH1A1 block 22.4µM (no result: NPSR antagonist, GoLoco inh red, Sfp PPTase inh, FBPA coupling cs, JMJD2E inh)
COc1ccc(-c2cc(=O)c3c(OC)c(OC)c(OC)cc3o2)cc1OC	none (no result: NPSR antagonist, GoLoco inh red, ALDH1A1 block, JMJD2E inh)
O=C(COS(=O)c1ccccc1)Nc1cc(Cl)ccc1N1CCOCC1 (stereo not drawn)	ALDH1A1 block 1.26µM, JMJD2E inh inconclusive
Cc1cccc(-c2noc(-c3ccccc3C(=O)NCC3CCCO3)n2)c1 (stereo not drawn)	ALDH1A1 block 16µM
O=C(CSc1nnnn1-c1ccccc1)N1CCc2ccccc2C1	ALDH1A1 block 20µM
